# Assays:
# Test in all cases: DAPPL (digital affinity profiling via proximity ligation, sequencing); 10 mM Tris-HCl pH 7.5, 50 mM NaCl, 1 mM DTT, 4% glycerol, room temperature, 30 min; GST-TFs on glutathione beads, 16-mer random dsDNA library, 0.1% formaldehyde crosslink after washing; high values mean tight binding
# [1] = target: T1, FLI1 (Homo sapiens, UniProt Q01543 1-452); conditions: protein: recombinant; tags: N-terminal GST; dsDNA, one strand shown
# T1 sequence: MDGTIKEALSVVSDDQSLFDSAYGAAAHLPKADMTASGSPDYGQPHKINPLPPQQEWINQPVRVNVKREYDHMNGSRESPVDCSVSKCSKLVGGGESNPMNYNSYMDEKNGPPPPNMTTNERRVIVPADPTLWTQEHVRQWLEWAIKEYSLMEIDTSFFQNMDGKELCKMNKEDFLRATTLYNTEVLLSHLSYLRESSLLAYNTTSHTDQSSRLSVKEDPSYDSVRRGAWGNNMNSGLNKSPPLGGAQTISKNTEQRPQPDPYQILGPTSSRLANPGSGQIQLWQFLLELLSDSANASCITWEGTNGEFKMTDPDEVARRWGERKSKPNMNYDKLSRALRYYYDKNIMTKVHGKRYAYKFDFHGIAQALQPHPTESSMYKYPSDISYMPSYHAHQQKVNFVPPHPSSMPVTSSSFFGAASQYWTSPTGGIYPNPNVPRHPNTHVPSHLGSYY
# Outline: (§1)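 After expression in yeast as GST fusions, human transcription factors were bound to glutathione beads, DNA-barcoded and mixed with a tag-only sample. The pools were incubated with 200 nmole of a 16-mer random double-stranded DNA library in Tris/NaCl/DTT/glycerol buffer (30 min, room temperature), washed and crosslinked with 0.1% formaldehyde. Proximity ligation with BsaI/T4 ligase ran for 1 h at 37 °C, before PCR amplification and sequencing on an Illumina NextSeq500. Binding signal is a hexamer's read frequency for a factor divided by its frequency for the tag-only sample.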
# [2] = target: T2, ELK1 (Homo sapiens, UniProt P19419 1-428); conditions: protein: recombinant; tags: N-terminal GST; dsDNA, one strand shown
# T2 sequence: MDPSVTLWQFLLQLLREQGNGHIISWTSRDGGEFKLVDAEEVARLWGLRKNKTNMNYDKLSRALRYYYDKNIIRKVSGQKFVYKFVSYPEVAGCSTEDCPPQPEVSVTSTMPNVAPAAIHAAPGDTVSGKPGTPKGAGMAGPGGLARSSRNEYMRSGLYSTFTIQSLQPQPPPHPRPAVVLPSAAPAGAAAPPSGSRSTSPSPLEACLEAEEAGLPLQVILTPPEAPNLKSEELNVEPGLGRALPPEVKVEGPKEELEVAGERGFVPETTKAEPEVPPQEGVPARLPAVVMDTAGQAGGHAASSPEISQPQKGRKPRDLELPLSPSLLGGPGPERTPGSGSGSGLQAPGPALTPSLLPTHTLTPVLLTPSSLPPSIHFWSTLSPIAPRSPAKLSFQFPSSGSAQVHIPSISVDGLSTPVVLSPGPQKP
# Outline: as §1
# [3] = target: T3, GABPA (Homo sapiens, UniProt Q06546 1-454); conditions: protein: recombinant; tags: N-terminal GST; dsDNA, one strand shown
# T3 sequence: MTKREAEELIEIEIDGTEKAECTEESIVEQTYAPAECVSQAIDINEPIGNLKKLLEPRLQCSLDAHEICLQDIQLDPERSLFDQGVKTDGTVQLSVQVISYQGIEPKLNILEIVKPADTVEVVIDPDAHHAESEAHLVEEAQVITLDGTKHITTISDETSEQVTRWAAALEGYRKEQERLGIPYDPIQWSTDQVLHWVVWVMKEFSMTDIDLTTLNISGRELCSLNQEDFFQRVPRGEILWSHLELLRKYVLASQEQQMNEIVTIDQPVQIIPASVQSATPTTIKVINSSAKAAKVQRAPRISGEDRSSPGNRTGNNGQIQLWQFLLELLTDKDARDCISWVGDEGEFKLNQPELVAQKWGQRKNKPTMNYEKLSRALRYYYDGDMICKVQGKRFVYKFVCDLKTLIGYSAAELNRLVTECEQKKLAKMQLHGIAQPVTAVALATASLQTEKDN
# Outline: as §1
# [4] = target: T4, ERG (Homo sapiens, UniProt P11308 1-479); conditions: protein: recombinant; tags: N-terminal GST; dsDNA, one strand shown
# T4 sequence: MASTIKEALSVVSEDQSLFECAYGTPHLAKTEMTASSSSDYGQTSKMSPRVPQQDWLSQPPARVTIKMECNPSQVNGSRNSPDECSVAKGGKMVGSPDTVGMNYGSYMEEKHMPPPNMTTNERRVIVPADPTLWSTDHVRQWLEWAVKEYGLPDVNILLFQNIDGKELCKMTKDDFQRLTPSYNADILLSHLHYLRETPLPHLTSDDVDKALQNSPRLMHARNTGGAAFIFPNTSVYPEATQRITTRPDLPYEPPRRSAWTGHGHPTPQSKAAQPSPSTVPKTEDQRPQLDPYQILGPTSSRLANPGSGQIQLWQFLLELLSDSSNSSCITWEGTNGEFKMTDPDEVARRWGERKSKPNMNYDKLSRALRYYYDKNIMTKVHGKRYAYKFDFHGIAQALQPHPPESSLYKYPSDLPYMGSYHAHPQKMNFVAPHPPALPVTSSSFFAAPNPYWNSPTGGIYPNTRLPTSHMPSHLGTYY
# Outline: as §1
# [5] = target: ELF1 (Homo sapiens, UniProt P32519 1-619); conditions: protein: recombinant; tags: N-terminal GST; dsDNA, one strand shown
# Chain of ELF1 (P32519 whole entry): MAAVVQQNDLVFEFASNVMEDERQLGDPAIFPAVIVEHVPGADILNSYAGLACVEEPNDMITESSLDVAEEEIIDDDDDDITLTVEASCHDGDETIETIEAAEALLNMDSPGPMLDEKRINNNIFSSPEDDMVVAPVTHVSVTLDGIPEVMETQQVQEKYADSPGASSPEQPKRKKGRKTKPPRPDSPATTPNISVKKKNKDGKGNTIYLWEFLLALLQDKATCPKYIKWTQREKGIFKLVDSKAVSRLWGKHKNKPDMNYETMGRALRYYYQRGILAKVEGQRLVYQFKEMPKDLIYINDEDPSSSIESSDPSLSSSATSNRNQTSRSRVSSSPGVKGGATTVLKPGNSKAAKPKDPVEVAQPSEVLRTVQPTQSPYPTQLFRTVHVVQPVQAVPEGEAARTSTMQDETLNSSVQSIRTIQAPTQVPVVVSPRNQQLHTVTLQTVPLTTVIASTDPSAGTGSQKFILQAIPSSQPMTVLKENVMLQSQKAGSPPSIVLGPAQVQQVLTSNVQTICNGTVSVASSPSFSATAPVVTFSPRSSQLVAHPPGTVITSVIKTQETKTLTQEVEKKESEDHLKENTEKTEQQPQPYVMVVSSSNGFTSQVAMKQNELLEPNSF
# Outline: as §1
# [6] = target: T5, EHF (Homo sapiens, UniProt Q9NZC4 1-300); conditions: protein: recombinant; tags: N-terminal GST; dsDNA, one strand shown
# T5 sequence: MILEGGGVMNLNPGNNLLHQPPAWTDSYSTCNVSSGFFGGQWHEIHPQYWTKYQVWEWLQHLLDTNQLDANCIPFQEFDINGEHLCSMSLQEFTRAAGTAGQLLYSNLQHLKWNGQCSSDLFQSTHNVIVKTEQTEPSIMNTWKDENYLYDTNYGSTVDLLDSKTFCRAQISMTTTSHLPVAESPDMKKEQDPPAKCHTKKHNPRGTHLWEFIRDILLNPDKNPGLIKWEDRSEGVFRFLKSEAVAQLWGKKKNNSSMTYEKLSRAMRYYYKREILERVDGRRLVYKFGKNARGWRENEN
# Outline: as §1
# [7] = target: SPI1 (Homo sapiens, UniProt P17947 1-270); conditions: protein: recombinant; tags: N-terminal GST; dsDNA, one strand shown
# Outline: as §1
# [8] = target: SPIB (Homo sapiens, UniProt Q01892 1-262); conditions: protein: recombinant; tags: N-terminal GST; dsDNA, one strand shown
# Chain of SPIB (Q01892 whole entry): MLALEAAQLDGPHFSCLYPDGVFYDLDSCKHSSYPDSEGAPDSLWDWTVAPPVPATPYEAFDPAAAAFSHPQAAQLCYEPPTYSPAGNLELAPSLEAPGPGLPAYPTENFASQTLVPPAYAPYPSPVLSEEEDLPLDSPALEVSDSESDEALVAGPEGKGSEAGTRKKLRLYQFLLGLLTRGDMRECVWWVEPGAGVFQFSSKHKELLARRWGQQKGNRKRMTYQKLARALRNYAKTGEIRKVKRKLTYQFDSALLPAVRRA
# Outline: as §1
# [9] = target: T6, ELK3 (Homo sapiens, UniProt P41970 1-407); conditions: protein: recombinant; tags: N-terminal GST; dsDNA, one strand shown
# T6 sequence: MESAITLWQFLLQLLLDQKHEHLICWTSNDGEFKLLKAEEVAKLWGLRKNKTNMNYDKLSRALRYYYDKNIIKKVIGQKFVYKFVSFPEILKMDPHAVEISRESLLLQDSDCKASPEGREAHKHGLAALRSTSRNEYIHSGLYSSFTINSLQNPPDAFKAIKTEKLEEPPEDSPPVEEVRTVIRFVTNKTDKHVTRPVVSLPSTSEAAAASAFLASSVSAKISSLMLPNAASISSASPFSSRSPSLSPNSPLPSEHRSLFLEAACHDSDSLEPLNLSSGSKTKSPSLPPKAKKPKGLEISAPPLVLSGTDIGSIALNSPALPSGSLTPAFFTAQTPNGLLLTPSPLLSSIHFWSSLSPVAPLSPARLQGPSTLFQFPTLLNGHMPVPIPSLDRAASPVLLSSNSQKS
# Outline: as §1
# [10] = target: T7, FEV (Homo sapiens, UniProt Q99581 1-238); conditions: protein: recombinant; tags: N-terminal GST; dsDNA, one strand shown
# T7 sequence: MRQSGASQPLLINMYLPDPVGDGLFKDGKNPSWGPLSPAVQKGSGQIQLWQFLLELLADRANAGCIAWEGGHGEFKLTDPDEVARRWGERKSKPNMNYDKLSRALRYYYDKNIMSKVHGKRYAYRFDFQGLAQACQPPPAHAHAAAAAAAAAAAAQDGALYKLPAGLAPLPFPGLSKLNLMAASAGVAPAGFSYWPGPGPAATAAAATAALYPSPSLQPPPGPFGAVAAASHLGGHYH
# Outline: as §1
# [11] = target: ETV5 (Homo sapiens, UniProt P41161 1-510); conditions: protein: recombinant; tags: N-terminal GST; dsDNA, one strand shown
# Chain of ETV5 (P41161 whole entry): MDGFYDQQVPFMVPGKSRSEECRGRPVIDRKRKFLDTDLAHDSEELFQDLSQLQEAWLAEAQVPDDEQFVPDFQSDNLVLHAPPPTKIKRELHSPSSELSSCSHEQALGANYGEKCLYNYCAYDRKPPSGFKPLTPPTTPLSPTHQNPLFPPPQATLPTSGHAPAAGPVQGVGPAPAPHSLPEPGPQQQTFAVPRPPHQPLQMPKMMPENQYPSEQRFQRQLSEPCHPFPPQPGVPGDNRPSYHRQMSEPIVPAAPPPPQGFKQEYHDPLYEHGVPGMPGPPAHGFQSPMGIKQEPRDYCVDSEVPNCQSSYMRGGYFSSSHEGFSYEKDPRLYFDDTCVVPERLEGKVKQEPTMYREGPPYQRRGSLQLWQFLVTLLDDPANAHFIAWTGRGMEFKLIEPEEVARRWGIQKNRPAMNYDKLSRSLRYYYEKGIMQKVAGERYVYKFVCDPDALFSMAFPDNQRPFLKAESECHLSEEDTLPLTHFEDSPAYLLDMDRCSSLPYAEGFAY
# Outline: as §1
# [12] = target: HSF1 (Homo sapiens, UniProt Q00613 1-529); conditions: protein: recombinant; tags: N-terminal GST; chain copies: 3; dsDNA, one strand shown
# Chain of HSF1 (Q00613 whole entry): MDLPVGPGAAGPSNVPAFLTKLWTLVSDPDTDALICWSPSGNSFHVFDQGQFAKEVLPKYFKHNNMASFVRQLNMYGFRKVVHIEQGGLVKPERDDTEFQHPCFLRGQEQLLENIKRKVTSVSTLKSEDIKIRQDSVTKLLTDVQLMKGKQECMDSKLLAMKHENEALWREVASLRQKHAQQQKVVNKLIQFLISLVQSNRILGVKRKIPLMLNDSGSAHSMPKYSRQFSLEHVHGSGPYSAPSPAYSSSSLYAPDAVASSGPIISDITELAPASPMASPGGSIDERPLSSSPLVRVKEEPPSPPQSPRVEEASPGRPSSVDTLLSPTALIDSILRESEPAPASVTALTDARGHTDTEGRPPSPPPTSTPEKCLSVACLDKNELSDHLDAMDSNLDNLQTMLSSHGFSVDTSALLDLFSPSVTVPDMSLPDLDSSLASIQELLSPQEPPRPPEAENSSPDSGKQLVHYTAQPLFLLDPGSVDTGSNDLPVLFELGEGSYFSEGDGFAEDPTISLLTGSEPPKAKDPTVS
# Outline: as §1
# [13] = target: T8, SPIC (Homo sapiens, UniProt Q8N5J4 1-248); conditions: protein: recombinant; tags: N-terminal GST; dsDNA, one strand shown
# T8 sequence: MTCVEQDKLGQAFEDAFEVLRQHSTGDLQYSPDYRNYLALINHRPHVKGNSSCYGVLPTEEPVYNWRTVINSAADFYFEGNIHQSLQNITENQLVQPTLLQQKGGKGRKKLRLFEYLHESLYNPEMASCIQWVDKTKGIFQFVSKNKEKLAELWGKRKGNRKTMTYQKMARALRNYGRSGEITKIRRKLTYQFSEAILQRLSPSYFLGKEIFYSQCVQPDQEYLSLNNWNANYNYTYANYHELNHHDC
# Outline: as §1
# [14] = target: ELF4 (Homo sapiens, UniProt Q99607 1-663); conditions: protein: recombinant; tags: N-terminal GST; dsDNA, one strand shown
# Chain of ELF4 (Q99607 whole entry): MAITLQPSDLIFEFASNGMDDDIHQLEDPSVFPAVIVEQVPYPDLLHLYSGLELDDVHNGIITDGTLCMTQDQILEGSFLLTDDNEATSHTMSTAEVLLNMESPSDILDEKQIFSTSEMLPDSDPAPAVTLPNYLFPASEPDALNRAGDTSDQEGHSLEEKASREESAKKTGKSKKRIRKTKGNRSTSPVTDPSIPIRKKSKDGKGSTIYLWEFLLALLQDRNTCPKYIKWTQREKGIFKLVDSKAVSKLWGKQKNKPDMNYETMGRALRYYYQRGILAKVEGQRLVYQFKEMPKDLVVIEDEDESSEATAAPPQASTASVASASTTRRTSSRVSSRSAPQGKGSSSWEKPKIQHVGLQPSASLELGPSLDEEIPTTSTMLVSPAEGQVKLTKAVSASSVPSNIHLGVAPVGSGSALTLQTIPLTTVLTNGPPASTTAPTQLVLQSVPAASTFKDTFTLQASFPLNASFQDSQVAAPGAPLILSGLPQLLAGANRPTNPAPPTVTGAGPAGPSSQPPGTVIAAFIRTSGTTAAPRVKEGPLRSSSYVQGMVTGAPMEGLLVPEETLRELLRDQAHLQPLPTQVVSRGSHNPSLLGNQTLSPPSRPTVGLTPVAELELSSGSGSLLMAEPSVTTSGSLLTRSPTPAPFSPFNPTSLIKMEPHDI
# Outline: as §1
# [15] = target: T9, ELK4 (Homo sapiens, UniProt P28324-2 1-405); conditions: protein: recombinant; tags: N-terminal GST; dsDNA, one strand shown
# T9 sequence: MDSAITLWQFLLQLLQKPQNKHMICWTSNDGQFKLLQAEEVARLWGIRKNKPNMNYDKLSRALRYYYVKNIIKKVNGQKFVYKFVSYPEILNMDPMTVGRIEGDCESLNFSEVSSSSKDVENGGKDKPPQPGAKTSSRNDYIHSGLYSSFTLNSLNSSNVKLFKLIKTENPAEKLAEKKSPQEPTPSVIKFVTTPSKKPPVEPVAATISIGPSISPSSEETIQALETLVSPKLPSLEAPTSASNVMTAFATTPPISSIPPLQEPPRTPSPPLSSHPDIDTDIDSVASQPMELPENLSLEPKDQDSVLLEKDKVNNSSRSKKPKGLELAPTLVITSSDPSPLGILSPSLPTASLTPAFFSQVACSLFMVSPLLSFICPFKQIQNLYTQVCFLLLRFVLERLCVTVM
# Outline: as §1
# [16] = target: T10, ETV2 (Homo sapiens, UniProt O00321 1-342); conditions: protein: recombinant; tags: N-terminal GST; dsDNA, one strand shown
# T10 sequence: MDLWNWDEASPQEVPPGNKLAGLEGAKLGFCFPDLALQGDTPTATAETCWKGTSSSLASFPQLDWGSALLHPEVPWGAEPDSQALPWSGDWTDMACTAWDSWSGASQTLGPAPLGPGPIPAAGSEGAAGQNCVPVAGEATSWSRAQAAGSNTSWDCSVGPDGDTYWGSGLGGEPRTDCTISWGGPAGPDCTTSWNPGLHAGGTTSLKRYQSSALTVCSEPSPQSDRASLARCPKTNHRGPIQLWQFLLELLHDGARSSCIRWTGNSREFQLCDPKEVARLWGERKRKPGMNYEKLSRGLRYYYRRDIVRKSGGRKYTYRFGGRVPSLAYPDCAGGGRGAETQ
# Outline: as §1
# [17] = target: T11, ELF3 (Homo sapiens, UniProt P78545 1-371); conditions: protein: recombinant; tags: N-terminal GST; dsDNA, one strand shown
# T11 sequence: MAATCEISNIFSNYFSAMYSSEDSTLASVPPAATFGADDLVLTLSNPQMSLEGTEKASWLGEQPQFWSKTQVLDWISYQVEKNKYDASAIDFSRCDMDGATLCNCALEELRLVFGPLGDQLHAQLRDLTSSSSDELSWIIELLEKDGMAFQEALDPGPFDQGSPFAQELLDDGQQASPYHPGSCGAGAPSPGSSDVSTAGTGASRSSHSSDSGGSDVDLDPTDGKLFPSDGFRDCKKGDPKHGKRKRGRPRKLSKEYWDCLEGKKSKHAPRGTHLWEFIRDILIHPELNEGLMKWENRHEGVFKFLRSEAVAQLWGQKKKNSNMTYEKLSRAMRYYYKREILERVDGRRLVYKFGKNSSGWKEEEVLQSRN
# Outline: as §1
# [18] = target: CRX (Homo sapiens, UniProt O43186 1-299); conditions: protein: recombinant; tags: N-terminal GST; dsDNA, one strand shown
# Chain of CRX (O43186 whole entry): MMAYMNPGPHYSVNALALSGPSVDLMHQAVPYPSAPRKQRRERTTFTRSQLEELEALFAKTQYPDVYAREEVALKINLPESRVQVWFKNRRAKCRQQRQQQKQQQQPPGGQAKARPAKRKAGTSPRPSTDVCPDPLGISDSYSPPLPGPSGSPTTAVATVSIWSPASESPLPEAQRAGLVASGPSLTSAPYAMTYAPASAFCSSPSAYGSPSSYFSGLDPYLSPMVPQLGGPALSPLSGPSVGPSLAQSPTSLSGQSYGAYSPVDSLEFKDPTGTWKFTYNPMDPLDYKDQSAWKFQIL
# Outline: as §1
# [19] = target: ETV1 (Homo sapiens, UniProt P50549 1-477); conditions: protein: recombinant; tags: N-terminal GST; dsDNA, one strand shown
# Chain of ETV1 (P50549 whole entry): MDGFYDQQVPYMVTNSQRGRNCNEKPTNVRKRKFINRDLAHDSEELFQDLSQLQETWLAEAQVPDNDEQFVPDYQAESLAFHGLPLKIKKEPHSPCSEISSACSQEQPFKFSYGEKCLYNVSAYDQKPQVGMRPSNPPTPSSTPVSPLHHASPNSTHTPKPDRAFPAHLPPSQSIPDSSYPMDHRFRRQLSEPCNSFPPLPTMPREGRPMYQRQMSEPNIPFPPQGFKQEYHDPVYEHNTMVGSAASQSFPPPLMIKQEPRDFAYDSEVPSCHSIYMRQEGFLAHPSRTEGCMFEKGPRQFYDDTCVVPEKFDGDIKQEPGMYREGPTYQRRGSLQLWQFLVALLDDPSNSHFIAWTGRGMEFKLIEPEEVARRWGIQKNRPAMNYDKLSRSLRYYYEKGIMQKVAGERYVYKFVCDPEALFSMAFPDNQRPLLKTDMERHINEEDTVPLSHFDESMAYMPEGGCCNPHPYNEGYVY
# Outline: as §1
sequence,measurement,setting,value
TCCCCA,binding signal,[1],"1.38 fold enrichment (6-mer frequency, TF over GST control)"
same,binding signal,[2],"1.29 fold enrichment (6-mer frequency, TF over GST control)"
same,binding signal,[3],"1.21 fold enrichment (6-mer frequency, TF over GST control)"
same,binding signal,[4],"1.42 fold enrichment (6-mer frequency, TF over GST control)"
same,binding signal,[5],"1.39 fold enrichment (6-mer frequency, TF over GST control)"
same,binding signal,[6],"1.45 fold enrichment (6-mer frequency, TF over GST control)"
same,binding signal,[7],"1.63 fold enrichment (6-mer frequency, TF over GST control)"
same,binding signal,[8],"1.16 fold enrichment (6-mer frequency, TF over GST control)"
same,binding signal,[9],"1.34 fold enrichment (6-mer frequency, TF over GST control)"
same,binding signal,[10],"1.33 fold enrichment (6-mer frequency, TF over GST control)"
same,binding signal,[11],"1.41 fold enrichment (6-mer frequency, TF over GST control)"
same,binding signal,[12],"1.3 fold enrichment (6-mer frequency, TF over GST control)"
same,binding signal,[13],"1.56 fold enrichment (6-mer frequency, TF over GST control)"
same,binding signal,[14],"1.39 fold enrichment (6-mer frequency, TF over GST control)"
same,binding signal,[15],"1.58 fold enrichment (6-mer frequency, TF over GST control)"
same,binding signal,[16],"1.51 fold enrichment (6-mer frequency, TF over GST control)"
same,binding signal,[17],"1.54 fold enrichment (6-mer frequency, TF over GST control)"
same,binding signal,[18],"1.43 fold enrichment (6-mer frequency, TF over GST control)"
same,binding signal,[19],"1.49 fold enrichment (6-mer frequency, TF over GST control)"
